Reference: PubChem BioAssay (Tox21)
“And” between values parts separate entries of the source, which are not always exact repeats. Equal entries are not always repeated. Records with an inconclusive call do not appear. Entries that show only a call come without a potency. A structure can be active in one record and inactive in another. The source made the active and inactive calls. Unless noted, calls come from the whole dose curve.

Tests used:
[1] = Nuclear factor erythroid 2-related factor 2/antioxidant responsive element (Nrf2/ARE) small molecule agonists: qHTS cell viability counter screen in human keratinocytes (AID 1919968; active = well fitted curve in the direction sought with a large enough effect in the repeat runs; an effect the other way counts as inactive or inconclusive; note: nearly all actives have a fitted effect of over 55% in size)
Outline: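 HaCaT ARE reporter line, 1,500 cells/well; 5 h settle, 37 C/5% CO2; cpd in DMSO pinned; 23 h exposure; CellTiter-Fluor, 1 h; fluorescence.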

[2] = Nuclear factor erythroid 2-related factor 2/antioxidant responsive element (Nrf2/ARE) small molecule agonists: luciferase reporter gene qHTS assay in human keratinocytes (AID 1919969); note: nearly all actives have a fitted effect of over 35% in size; note: potency is the fitted concentration of half-maximal effect
[3] = target: Gonadotropin-releasing hormone receptor (Homo sapiens) (UniProt P30968); assay: Human gonadotropin-releasing hormone receptor (GnRHR) small molecule agonists, calcium flux assay in GnRHR-HEK293 cells (AID 1920063); note: nearly all actives have a fitted effect of over 35% in size; note: potency is the fitted concentration of half-maximal effect
Outline: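 GnRHR-HEK293, 1500 cells/well, 18 h 37 C/5% CO2; Ca dye 1 h 37 C; cpd pinned (DMSO), agonist mode; kinetic FL 480/540, 3 min, 1 s reads; 15 conc, n=3.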

[4] = target: KiSS-1 receptor (Homo sapiens) (UniProt Q969F8); assay: Human kisspeptin (KISS1R) small molecule agonists, calcium flux assay in KISS1R-HEK293 cells (AID 1920064; active = well fitted curve in the direction sought with a large enough effect in the repeat runs; an effect the other way counts as inactive or inconclusive; note: potency is the fitted concentration of half-maximal effect)
Outline: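 Stable human KISS1R HEK293 line; 18 h plating, 37 C/5% CO2; calcium dye 1 h 37 C; compound pin transfer; kinetic fluorescence Ex/Em 480/540, 3 min.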

[5] = G protein-coupled receptor (GPCR) small molecule agonists, calcium flux assay: HEK293 wild type cell line counter screen (AID 1920065); note: potency is the fitted concentration of half-maximal effect
Outline: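 Kinetic fluorescence at Ex/Em 480/540, recorded every second over 3 min, served as the read-out after compound addition. Each compound was tested at 15 concentrations in triplicate on cells pre-loaded with calcium dye for 1 h.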

[6] = p53 small molecule agonists, cell-based qHTS assay with human liver microsomes (AID 1963577);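 note: p53 response element beta-lactamase reporter cells with liver microsomes plus NADPH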
Outline: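 p53RE-bla cells; 5 h settle, 37 C/5% CO2; cpd + HLM 0.5 mg/mL + NADPH 0.5 mg/mL (final); 16 h 37 C; LiveBLAzer 2 h RT dark; fluorescence readout.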

[7] = p53 small molecule agonists, cell-based qHTS assay with human liver microsomes: qHTS cell viability counter screen (AID 1963579); note: nearly all actives have a fitted effect of over 45% in size; note: potency is the fitted concentration of half-maximal effect
Outline: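 Luminescent CellTiter-Glo read-out, 30 min at room temperature, gauged cytotoxicity in p53RE-bla cells exposed 16 h at 37 C to DMSO-dissolved compounds with metabolic activation by human liver microsomes and NADPH, each 0.5 mg/mL final.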

[8] = p53 small molecule agonists, cell-based qHTS assay with rat liver microsomes: qHTS cell viability counter screen (AID 1963580); note: nearly all actives have a fitted effect of over 45% in size; note: potency is the fitted concentration of half-maximal effect
Outline: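 p53RE-bla HCT-116 cells were exposed 16 h at 37 C to compounds with rat liver microsomes (0.5 mg/mL) and NADPH (0.5 mg/mL). Viability was measured in the same wells as ATP content by CellTiter-Glo luminescence.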

[9] = p53 small molecule agonists, cell-based qHTS assay (AID 1963582; active = well fitted activation curve with a large enough effect in the signal ratio in the repeat runs, not every such curve was filed as active; the % refers to the signal ratio)
Outline: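 Reporter line: p53RE-bla. Pre-incubation 5 h, 37 C, 5% CO2; compound (DMSO, pin tool) 16 h, 37 C; B/G FRET substrate 2 h RT; fluorescence intensity read.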

[10] = target: 5-hydroxytryptamine receptor 2A (Homo sapiens) (UniProt P28223); assay: 5-hydroxytryptamine receptor 2A (HTR2A) small molecule antagonists, cell-based qHTS assay (AID 1963586); note: nearly all actives have a fitted effect of over 45% in size
Outline: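 Antagonist-mode intracellular calcium assay: DOI (4 nM) added after 5 min compound pre-incubation at room temperature to dye-loaded HTR2A-CHO cells. Fluorescence followed for 3 min, sampled every second.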

[11] = target: 5-hydroxytryptamine receptor 2A (Homo sapiens) (UniProt P28223); assay: 5-hydroxytryptamine receptor 2A (HTR2A) small molecule agonists, cell-based qHTS assay (AID 1963587); note: nearly all actives have a fitted effect of over 30% in size; note: potency is the fitted concentration of half-maximal effect
Outline: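 CHO cells stably expressing human HTR2A, plated 18 h, loaded with calcium dye 1 h at 37 C. Agonist mode: compounds added and intracellular calcium fluorescence recorded kinetically for 2 min at 1 sec intervals.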

[12] = target: Muscarinic acetylcholine receptor M1 (Homo sapiens) (UniProt P11229); assay: Cholinergic receptor muscarinic 1 (CHRM1) small molecule agonists, cell-based qHTS assay (AID 1963589); note: nearly all actives have a fitted effect of over 35% in size; note: potency is the fitted concentration of half-maximal effect
Outline: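 Human M1 in stable CHO line; 18 h plating, 1 h dye load 37 C; cpd added (agonist mode); Ca2+ fluorescence kinetic read, 1 s intervals; 15 conc, 3 runs.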

[13] = cAMP Responsive Elements (CRE) small molecule agonists, cell-based qHTS assay (AID 1963590)
Outline: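 HEK 293T CRE-bla, 2,000 cells/well, 18 h preincubation 37 C/5% CO2; cpds (DMSO) pinned, 3 h; LiveBLAzer B/G FRET substrate, 2 h RT.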

[14] = cAMP Responsive Elements (CRE) small molecule antagonists, cell-based qHTS assay (AID 1963591; active = well fitted inhibition curve with a large enough effect in the signal ratio in the repeat runs, not every such curve was filed as active; the % refers to the signal ratio)
Outline: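 Beta-lactamase reporter read by FRET substrate (LiveBLAzer B/G) after 2 h at room temperature. CRE-bla HEK293T cells had received compound plus 0.25 uM (final) NKH477 for 3 h at 37 °C.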

[15] = target: Beta-2 adrenergic receptor (Homo sapiens) (UniProt P07550); assay: Adrenergic beta2 receptor (ADRB2) small molecule antagonists, cell-based qHTS assay (AID 1963592); note: series mostly up to about 92 µM; nearly all actives have a fitted effect of over 50% in size
Outline: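 Cells (CHO, stable ADRB2 overexpression) incubated 18-20hr at 37C; compounds added from DMSO; agonist mix (1nM isoproterenol, 100uM IBMX, 25uM Ro-20-1724) added; 0.5hr RT; d2-cAMP and anti-cAMP-cryptate added; 1hr RT; 665/615 nm read.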

[16] = target: D(2) dopamine receptor (Homo sapiens) (UniProt P14416); assay: Dopamine D2 receptor (DRD2) small molecule agonists, cell-based qHTS assay (AID 1963594); note: nearly all actives have a fitted effect of over 35% in size
Outline: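 HEK293 cells stably expressing human DRD2, pre-treated with PDE inhibitor Ro20-1724 (0.1 mM final) and compound 10 min at room temperature, then stimulated with NKH477 (200nM […]) for 30 min. cAMP read by HTRF (665/620 nm).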

[17] = target: D(2) dopamine receptor (Homo sapiens) (UniProt P14416); assay: Dopamine D2 receptor (DRD2) small molecule antagonists, cell-based qHTS assay (AID 1963595; active = well fitted inhibition curve with a large enough effect in the signal ratio in the repeat runs, with a control signal flat; the % refers to the signal ratio; note: potency is the fitted concentration of half-maximal effect)
Outline: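 Cells were plated and grown for 24 h at 37 °C. Ro20-1724 (0.1 mM final) went in first, then compound for 10 min. NKH477 (200 nM) with quinpirole (12 nM) followed for 30 min at RT, then HTRF detection reagents for 1 h.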

[18] = p53 small molecule agonists, cell-based qHTS assay: qHTS cell viability counter screen (AID 1963581); note: nearly all actives have a fitted effect of over 45% in size; note: potency is the fitted concentration of half-maximal effect
Outline: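 HCT-116 p53RE-bla cells, 4,000/well, plated 5 h before compound pin transfer; 16 h at 37 C; bla substrate 2 h RT; then CellTiter-Glo, 30 min RT, luminescence.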

[19] = target: Muscarinic acetylcholine receptor M1 (Homo sapiens) (UniProt P11229); assay: Cholinergic receptor muscarinic 1 (CHRM1) small molecule antagonists, cell-based qHTS assay (AID 1963588); note: nearly all actives have a fitted effect of over 40% in size
Outline: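 CHRM1-CHO calcium-flux assay, antagonist mode. Cells were seeded 18 h, dye-loaded 1 h at 37 C and given compound for 5 min at RT, then acetylcholine was added at 50nM. FDSS fluorescence was read 3 min; 15 concentrations, three runs.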

[20] = target: Beta-2 adrenergic receptor (Homo sapiens) (UniProt P07550); assay: Adrenergic beta2 receptor (ADRB2) small molecule agonists, cell-based qHTS assay (AID 1963593);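 note: CHO cells stably overexpressing human ADRB2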
Outline: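 CHO cells stably over-expressing ADRB2 were plated overnight at 37C, then dosed with compounds plus a stimulation mix containing 100uM IBMX and 25uM Ro-20-1724 for 0.5hr at room temperature. cAMP was measured by HTRF competition, 1hr.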

Gonadotropin-releasing hormone receptor (Homo sapiens), sequence (P30968 whole entry, looked up): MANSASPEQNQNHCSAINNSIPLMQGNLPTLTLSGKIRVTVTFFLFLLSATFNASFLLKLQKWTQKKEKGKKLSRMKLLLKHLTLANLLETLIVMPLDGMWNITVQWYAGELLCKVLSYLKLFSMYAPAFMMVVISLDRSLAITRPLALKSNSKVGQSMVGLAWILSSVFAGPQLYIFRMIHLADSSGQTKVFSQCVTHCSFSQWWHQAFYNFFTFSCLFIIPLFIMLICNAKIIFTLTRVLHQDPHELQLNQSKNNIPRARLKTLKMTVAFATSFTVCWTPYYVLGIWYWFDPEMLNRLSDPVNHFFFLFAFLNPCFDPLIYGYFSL
Beta-2 adrenergic receptor (Homo sapiens), sequence (P07550 whole entry, looked up): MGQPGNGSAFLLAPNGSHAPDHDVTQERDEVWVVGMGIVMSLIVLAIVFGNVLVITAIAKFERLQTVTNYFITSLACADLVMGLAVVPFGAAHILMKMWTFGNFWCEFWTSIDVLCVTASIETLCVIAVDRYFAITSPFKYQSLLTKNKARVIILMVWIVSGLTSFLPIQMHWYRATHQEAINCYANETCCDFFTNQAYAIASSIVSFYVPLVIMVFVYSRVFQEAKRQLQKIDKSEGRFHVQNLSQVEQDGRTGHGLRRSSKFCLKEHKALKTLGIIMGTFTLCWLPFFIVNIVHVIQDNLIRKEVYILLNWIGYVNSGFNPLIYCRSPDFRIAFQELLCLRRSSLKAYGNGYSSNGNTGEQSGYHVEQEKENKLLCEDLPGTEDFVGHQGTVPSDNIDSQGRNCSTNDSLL
Muscarinic acetylcholine receptor M1 (Homo sapiens), sequence (P11229 whole entry, looked up): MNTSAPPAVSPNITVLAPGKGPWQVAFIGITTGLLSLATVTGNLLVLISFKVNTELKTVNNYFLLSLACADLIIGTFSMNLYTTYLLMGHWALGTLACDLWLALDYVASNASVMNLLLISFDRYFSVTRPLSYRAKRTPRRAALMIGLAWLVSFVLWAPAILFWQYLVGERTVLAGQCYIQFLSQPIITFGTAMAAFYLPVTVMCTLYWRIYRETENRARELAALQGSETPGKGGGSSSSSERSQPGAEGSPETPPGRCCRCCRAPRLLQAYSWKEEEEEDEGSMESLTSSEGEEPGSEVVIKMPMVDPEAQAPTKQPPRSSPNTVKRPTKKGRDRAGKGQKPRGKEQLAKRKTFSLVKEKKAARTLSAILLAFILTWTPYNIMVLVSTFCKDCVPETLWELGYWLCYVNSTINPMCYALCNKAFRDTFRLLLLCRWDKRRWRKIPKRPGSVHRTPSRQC
D(2) dopamine receptor (Homo sapiens), sequence (P14416 whole entry, looked up): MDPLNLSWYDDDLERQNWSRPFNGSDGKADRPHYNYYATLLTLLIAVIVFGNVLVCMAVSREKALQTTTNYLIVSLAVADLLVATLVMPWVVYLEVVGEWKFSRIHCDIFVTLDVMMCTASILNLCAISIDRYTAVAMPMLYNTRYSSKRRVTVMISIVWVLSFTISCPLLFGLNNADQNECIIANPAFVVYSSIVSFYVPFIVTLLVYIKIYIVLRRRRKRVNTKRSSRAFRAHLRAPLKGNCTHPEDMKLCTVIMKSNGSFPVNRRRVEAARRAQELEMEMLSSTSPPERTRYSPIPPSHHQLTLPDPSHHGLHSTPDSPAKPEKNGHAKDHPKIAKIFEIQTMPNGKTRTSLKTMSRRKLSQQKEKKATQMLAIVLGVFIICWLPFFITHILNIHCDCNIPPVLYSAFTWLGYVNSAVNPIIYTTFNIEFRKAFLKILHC
KiSS-1 receptor (Homo sapiens), sequence (Q969F8 whole entry, looked up): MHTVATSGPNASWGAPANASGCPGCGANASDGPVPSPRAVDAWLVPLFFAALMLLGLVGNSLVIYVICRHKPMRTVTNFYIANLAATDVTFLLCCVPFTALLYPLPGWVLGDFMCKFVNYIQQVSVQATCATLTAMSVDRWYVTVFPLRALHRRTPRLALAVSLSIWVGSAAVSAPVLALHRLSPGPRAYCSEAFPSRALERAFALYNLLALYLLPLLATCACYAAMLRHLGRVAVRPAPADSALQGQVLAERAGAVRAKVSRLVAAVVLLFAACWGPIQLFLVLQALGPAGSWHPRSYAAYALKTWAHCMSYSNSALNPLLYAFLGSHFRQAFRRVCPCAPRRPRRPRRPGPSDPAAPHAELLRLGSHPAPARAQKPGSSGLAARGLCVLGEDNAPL
5-hydroxytryptamine receptor 2A (Homo sapiens), sequence (P28223 whole entry, looked up): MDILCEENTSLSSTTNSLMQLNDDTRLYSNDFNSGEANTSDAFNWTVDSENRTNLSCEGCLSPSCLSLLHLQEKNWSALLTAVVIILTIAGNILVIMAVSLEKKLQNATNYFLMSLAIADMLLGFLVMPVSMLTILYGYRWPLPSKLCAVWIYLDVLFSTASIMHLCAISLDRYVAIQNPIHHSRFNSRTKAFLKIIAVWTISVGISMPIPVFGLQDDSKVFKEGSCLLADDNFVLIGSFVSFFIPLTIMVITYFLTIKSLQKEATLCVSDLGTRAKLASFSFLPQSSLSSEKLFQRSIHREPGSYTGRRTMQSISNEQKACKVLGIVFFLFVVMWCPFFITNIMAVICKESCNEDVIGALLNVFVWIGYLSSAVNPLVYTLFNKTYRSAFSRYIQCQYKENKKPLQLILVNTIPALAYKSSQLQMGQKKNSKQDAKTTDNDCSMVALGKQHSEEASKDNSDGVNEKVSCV

SMILES	Potency [1]	Potency [2]	Potency [3]	Potency [4]	Potency [5]	Potency [6]	Potency [7]	Potency [8]	Potency [9]	Potency [10]	Potency [11]	Potency [12]	Potency [13]	Potency [14]	Potency [15]	Potency [16]	Potency [17]	Potency [18]	Potency [19]	Potency [20]
COCCOC(=O)c1ccccc1C(=O)OCCOC	inactive	inactive	inactive	inactive	inactive	inactive	inactive	inactive	inactive	inactive	inactive	inactive	inactive	inactive	inactive	inactive	inactive			
CCCCCCCCO	inactive	inactive	inactive	inactive	inactive	inactive	inactive	inactive	inactive		inactive	inactive	inactive	inactive	inactive	inactive	inactive	inactive	inactive	inactive
COc1ccc(C)cc1N	inactive	inactive	inactive	inactive	inactive	inactive	inactive	inactive	inactive	inactive	inactive	inactive	inactive	inactive	inactive		inactive	inactive	inactive	inactive
C=C1C2CCC(C2)C1(C)C (configuration not stated)	inactive	inactive	inactive	inactive	inactive	inactive	inactive	inactive	inactive	inactive		inactive	inactive	inactive	inactive	inactive	inactive	inactive	inactive	
CCCCCCCCCCCO	inactive	inactive	inactive	inactive	inactive	inactive	inactive	inactive	inactive	inactive	inactive	inactive	inactive	inactive	inactive	inactive	inactive	inactive	inactive	
Nc1nc2ccccc2[nH]1	inactive	inactive	inactive	inactive	inactive	inactive	inactive	inactive	inactive	inactive	inactive	inactive	inactive		inactive	inactive	inactive	inactive	inactive	
OCCOCCOCCOCCO	inactive	inactive	inactive	inactive	inactive	inactive	inactive	inactive	inactive	inactive	inactive	inactive		inactive	inactive	inactive	inactive	inactive	inactive	inactive
CC1=CC(C)(C)Nc2ccccc21	inactive	inactive	inactive	inactive	inactive	inactive	inactive	inactive		inactive	inactive	inactive	inactive	inactive	inactive	inactive	inactive	inactive	inactive	inactive
Cc1cc(C)nc(NS(=O)(=O)c2ccc(N)cc2)n1	inactive	inactive	inactive	inactive	inactive	inactive	inactive	inactive	inactive				inactive	inactive	inactive	inactive	inactive	inactive		inactive
COc1cc(NC(=O)CC(C)=O)c(OC)cc1Cl	inactive	inactive	inactive	inactive	inactive	inactive	inactive	inactive	inactive	inactive	inactive				inactive	inactive		inactive	inactive	
O=C1O[C@H]([C@@H](O)CO)C(O)=C1O	inactive	inactive and 61.1 µM (active)	inactive	inactive	inactive	inactive	inactive	inactive	inactive				inactive	inactive	inactive	inactive	inactive	inactive		inactive
O=S(=O)(O)c1ccc2ccccc2c1	inactive	inactive	inactive	inactive	inactive	inactive	inactive	inactive	inactive	inactive	inactive	inactive	inactive	inactive	inactive	inactive	inactive	inactive	inactive	inactive
CCCCCCCCOc1ccc(C(=O)c2ccccc2)c(O)c1	inactive	inactive	inactive	inactive	inactive	inactive	inactive	inactive	inactive	inactive	inactive	inactive	inactive	inactive		inactive	inactive	inactive	inactive	inactive
CCN=c1cc2oc3cc(NCC)c(C)cc3c(-c3ccccc3C(=O)OCC)c-2cc1C	inactive	inactive and 27.3 µM (active)	12.3 µM (active) and 7.76 µM (active)	17.3 µM (active) and 21.9 µM (active)	38.8 µM (active) and 30.9 µM (active)	inactive	40.6 µM (active) and 40.8 µM (active)	20.4 µM (active) and 40.8 µM (active)			5.47 µM (active) and 19.5 µM (active)	19.4 µM (active) and 19.5 µM (active)					34.4 µM (active)	45.6 µM (active)	inactive	
Cc1ccc(C)c(O)c1	inactive	inactive	inactive	inactive	inactive	inactive	inactive	inactive	inactive	inactive	inactive	inactive	inactive	inactive	inactive	inactive	inactive	inactive	inactive	inactive
